For 40 compounds, Potency results are on record in PubChem BioAssay (NCATS).

Inconclusive results are not listed. Where a call stands in place of a potency, no number is given. Activity calls are given as the source filed them. The call rests on the fitted dose curve; in most records, active means well fitted inhibition curve with a large enough effect; inconclusive means small, poorly fitted or top-dose-only effect; inactive means flat fitted curve, though single readings scatter.

This test deals with Calcium and integrin-binding protein 1 (Homo sapiens) (UniProt Q99828). Briefly: Primary qHTS for Identification of Calcium Integrin Binding Protein 1 (CIB1) Competitor (AID 1508620).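 Further: GST tagged CIB1 binding a fluorescein labelled alphaIIb integrin peptide tracer; top concentration of the series differs between compounds.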 The following applies: CIB1-GST / FITC-alphaIIb peptide fluorescence polarization; series mostly up to 114 µM. The gist of the method: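 Fluorescence polarization competition: CIB1-GST (1 uM final) preincubated with compound 15 min at room temperature, then FITC-labeled alphaIIb peptide (100 nM final) added for another 15 min. Polarization read at Ex 480/Em 540.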
Calcium and integrin-binding protein 1 (Homo sapiens), sequence (Q99828 whole entry, looked up): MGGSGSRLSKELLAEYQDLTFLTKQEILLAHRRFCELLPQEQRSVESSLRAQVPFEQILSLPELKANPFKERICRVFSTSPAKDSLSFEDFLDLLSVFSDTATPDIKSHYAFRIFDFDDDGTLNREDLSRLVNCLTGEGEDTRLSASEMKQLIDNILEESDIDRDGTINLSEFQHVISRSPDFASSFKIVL
Background: In qHTS, concentration-response curves come from the screen itself.
Take `Cc1cc(C)nc(NC(=S)N2CCN(S(=O)(=O)c3cccc(C(F)(F)F)c3)CC2)c1`: the Potency entry was “inactive”.

`N#Cc1ccc(-c2ccc(CNc3ccc(N4CCN5CCCCC5C4)cc3)o2)cc1` (stereo not given): the Potency result is “inactive”. As for `Cc1ccc(C[C@H](C(=O)O)N2C(=O)c3ccc(C(=O)O)cc3C2=O)c(C)c1`, the entry is “inactive”; as for `FC(F)(F)c1ccccc1-c1nc(NCc2ccc(-c3cccc4ccccc34)cc2)c2ccccc2n1`, “inactive”; as for `O=C1Nc2cc(Cl)ccc2/C1=C\c1cc(Cl)c(O)c(Cl)c1`, “inactive”. For the compound `O=C(OCC#CCSc1nnc(-c2cccc3ccccc23)o1)c1sccc1Cl`, the Potency result is “inactive”.

`CC(=O)Nc1sc2c(c1-c1cccs1)CCNC2`: the Potency result was “inactive”.

For the compound `N#Cc1ccccc1CNc1nc2ncc(Br)cc2[nH]1`, the Potency entry is “inactive”. As for `Cn1c2cc(B(O)O)sc2c2cnn(Cc3ccccc3F)c(=O)c21`, the entry is “inactive”; as for `O=S(=O)(c1ccc2c(c1)OCCO2)N1CCN(S(=O)(=O)c2cc(F)ccc2F)CC1`, “inactive”; as for `COc1ccc(NC(=O)c2cnn3c(C)cc(C)nc23)cc1Cl`, “inactive”. The value for `CCCCN(C)C(=O)Cn1nc(-c2cccc(C)c2)ccc1=O` was “inactive”; that for `CC(C)(C)c1ccc(CSc2nc3ncc(Br)cc3[nH]2)cc1` was “inactive”; that for `Cc1noc(C)c1-c1ccc2ncnc(NCc3ccc(-c4ccccc4)cc3)c2c1` was “inactive”. As for `CNc1cc2c(cc1S(=O)(=O)Nc1ccc(C)c(C)c1)CCC(=O)N2`, the entry is “inactive”; as for `Nc1cc(S(=O)(=O)N2CCN(S(=O)(=O)c3ccc4c(c3)OCCO4)CC2)ccn1`, “inactive”. Consider `Cc1ccc(OCCn2c(CCNC(=O)NC3CCCCC3)nc3ccccc32)cc1`, for which the Potency result is “inactive”. As for `N#CNC(=O)c1ccc(-n2cccc2/C=C2\NC(=O)N(CC(=O)Nc3cccc(F)c3)C2=O)cc1`, the entry is “inactive”; as for `Cc1ccc(CNc2ccc(N3CCN(C)CC3=O)cc2)cc1`, “inactive”; as for `CC(=O)N1CCN(c2ccc(NCc3ccc(-c4ccc(Br)cc4)o3)cc2)CC1`, “inactive”. With `COc1cc(-c2ccc3ncnc(NCCc4cnc[nH]4)c3c2)cc(OC)c1OC`, the Potency entry is “inactive”. The value for `O=S(=O)(NCCNc1nc(-c2ccco2)nc2ccccc12)c1ccccc1` was “inactive”. For the compound `COc1ccc(S(=O)(=O)Nc2cc(OC)cc3cccnc23)cc1`, the Potency result is “inactive”. As for `CC(C)(C)c1cccc(-n2cnc3cc(C(=O)N4CCCCC4)ccc32)c1`, the entry is “inactive”.

In the case of `Cc1cccc(-c2ccc3ncnc(N(C)Cc4ccco4)c3c2)c1`, the Potency entry is “inactive”.

With `CC(C)(C)Nc1nc(C#N)nc(Nc2ccccc2)n1`, the Potency result is “inactive”. The value for `COc1cc2nc(N3CCN(C)CC3)nc(NCCN(C)C)c2cc1OC` was “inactive”. The value for `O=C(Nc1ccccc1F)c1ccc(O)c2ncccc12` was “inactive”. On to `Cc1sc(NC(=O)Cc2ccc3c(c2)OCO3)nc1-c1ccc2c(c1)CCN2C`, for which the Potency entry is “inactive”.

Regarding `O=S1(=O)N=C(Oc2ccccc2-c2ccccc2)c2ccccc21`, the Potency entry was “inactive”. As for `CCOC(=O)c1ccc(O)c2ncc(NCC3CCCN(CCc4ccccc4)C3)cc12` (stereo not given), the entry is “inactive”; as for `Cc1cc(C)n2ncc(C(=O)Nc3cc(Cl)cc(Cl)c3)c2n1`, “inactive”; as for `CC(=O)c1ccc(N2CCN(S(=O)(=O)c3ccc4[nH]c(=O)[nH]c4c3)CC2)cc1`, “inactive”. As for `Cc1c(C(=O)NCC2CCCO2)[nH]c2c1C(=O)CC(c1ccco1)C2` (stereo not given), the entry is “inactive”; as for `O=C(CSc1nnc(-c2cccc(S(=O)(=O)N3CCCC3)c2)n1-c1ccccc1)Nc1ccc(Cl)cc1`, “inactive”. Regarding `Cc1sc(NC(=O)Cc2ccc3c(c2)OCO3)nc1-c1ccc2c(c1)CCN2C(=O)c1ccccc1Cl`, the Potency entry is “inactive”. The value for `COc1ccc(OC)c(C2=Nn3c(nnc3-c3ccccc3O)SC2)c1` was “inactive”; that for `O=C1CCc2cc(S(=O)(=O)Nc3cccc4ccccc34)ccc2N1` was “inactive”; that for `Cc1cc2c(s1)c1cnn(Cc3c(F)c(F)c(C)c(F)c3F)c(=O)c1n2C` was “inactive”. As for `Cc1cnc(-c2ccccc2C2COC2)nc1NCC1CCN(c2cccnc2)CC1`, the entry is “inactive”.
